The values that follow come from PubChem BioAssay (NCATS).

Records with an inconclusive call do not appear. Active and inactive are the calls of the source. Unless noted, calls come from the whole dose curve; as a rule, active = well fitted curve in the direction sought with a large enough effect; inconclusive = small, poorly fitted or top-dose-only effect, or another doubt; inactive = no such curve, though single readings can be large; an effect the other way counts as inactive or inconclusive.

Experiment [1] in a line: NCATS anti-infectives library activity on HEK293 viability as a counter-qHTS vs the C. elegans viability qHTS (AID 1745854).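 Note: HEK293 cells exposed to compounds for 24 hr before the viability read; % is set by controls: 0 for no effect and ±100 for the full control effect.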 The method in brief: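 Cytotoxicity in human HEK293 cells is measured by ATP-dependent CellTiter-Glo luminescence following a 24 hr incubation with titrated library compounds at 37C. Top final concentration is 41.7 uM.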
For orientation: In qHTS, concentration-response curves come from the screen itself.

Experiment [2] in a line: NCATS anti-infectives library activity on the primary C. elegans qHTS viability assay (AID 1745855; calls by dose curve; note: potency is the fitted concentration of half-maximal effect). The method in brief: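 Viability is taken from GFP fluorescence of PE254-GFP-FLuc C. elegans imaged by laser cytometry over 7 days. Ten L1 worms per well grow at 21 °C on TOP10 E. coli capsules with titrated compound; levamisole marks toxicity.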
For experiment [3], the target named is Glutathione peroxidase 1 (Homo sapiens) (UniProt P07203). Put plainly: Primary qHTS Assay for Inhibitors of Recombinant Selenoprotein Glutathione Peroxidase 1 (GPX1) (AID 1845191). Note: nearly all actives have a fitted effect of over 65% in size. The gist of the method:
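GR-coupled assay: compounds preincubated 30 min at room temperature with GPX1, then reaction started with CHP; final 10 nM GPX1, 1 mM GSH, 0.5 mM CHP, 0.5 mM NADPH, 100 nM GR, 0.01% BSA, pH 7.5 Tris buffer. NADPH fluorescence (340/450 nm) read at 0 and 15 min.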

In experiment [4] the target is Phospholipid hydroperoxide glutathione peroxidase GPX4 (Homo sapiens) (UniProt P36969). Kind of experiment: Primary qHTS Assay for Inhibitors of Recombinant Selenoprotein Glutathione Peroxidase 4 (GPX4) (AID 1845192). Note: % is set by controls: 0 for no effect and ±100 for the full control effect; nearly all actives have a fitted effect of over 65% in size. The gist of the method:
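GR-coupled assay: recombinant GPX4 preincubated 30 min with compound at room temperature; final 200 nM GPX4, 1 mM GSH, 0.5 mM cumene hydroperoxide, 0.5 mM NADPH, 100 nM GR, 0.01% BSA, pH 7.5 Tris. NADPH fluorescence (340/450 nm) read at 0 and 15 min.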

Experiment [5] addresses Luciferin 4-monooxygenase (Photinus pyralis) (UniProt P08659). Put plainly: Primary firefly luciferase (FLuc) qHTS assay for identification of artifact compounds. (AID 1845220).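 For activity change, negative = inhibition: plate controls were DMSO vehicle for no effect and no enzyme for full effect.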 Note: nearly all actives have a fitted effect of over 60% in size. The gist of the method: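 D-luciferin and ATP (10 uM each, final) in Tris acetate buffer pH 7.6 were incubated with compounds for 15 min at room temperature. The reaction was started with 10 nM Photinus pyralis luciferase and luminescence read after 5 min. Percent inhibition was fitted to a 4-parameter Hill equation.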

Experiment [6] in a line: Primary fluorescence-based thiol-reactive (MSTI) qHTS assay for identification of artifact compounds. (AID 1845221). Note: nearly all actives have a fitted effect of over 65% in size. Note: potency is the fitted concentration of half-maximal effect. The method in brief:
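One-hour, room-temperature, dark incubation of compound with 4 uM MSTI in PBS (pH 7.4, 2% DMSO) precedes a fluorescence read at 525 nm excitation, 598 nm emission; Hill-equation fitting yields concentration-response values.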

For experiment [7], the system named is Nanoluciferase (engineered Oplophorus gracilirostris luciferase). Kind of experiment: Primary Nanoluciferase (NLuc) qHTS assay for identification of artifact compounds. (AID 1845222).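 Note: 0% = DMSO and -100% = no enzyme.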 The gist of the method: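 Diluted conditioned medium from NLuc-expressing S16 cells treated with compounds for 15 min at room temperature, then Nano-Glo substrate added; luminescence read after 5 min. Percent inhibition versus no-enzyme and DMSO controls fitted to 4-parameter Hill equation.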

Experiment [8] can be described thus: Primary redox qHTS assay for identification of artifact compounds. (AID 1845223).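 Note: 0% = DMSO and 100% = reference compound.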 The method in brief: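 Amplex Red (25 uM) and HRP (250 mU/mL) in HBSS, with compounds for 15 min, then 250 uM DTT for 30 min, room temperature, dark. Fluorescence 525/598 nm read; normalized to DMSO and 10 uM DA3003; Hill fit.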
Experiment [9] can be described thus: Viability counterscreen for antagonist of constitutive androstane receptor (CAR) against the NCATS DSHEA and TCM libraries (AID 1794837).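 Note: compound exposure lasted 24 h before viability reading; 0% is about no effect.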 The method in brief:
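Cell viability, CellTiter-Fluor, Ex/Em 405/540 nm, 1 h at 37C. HepG2-CYP2B6-hCAR, 2,500 cells/well; cpds + CITCO 48 uM final (antagonist mode), 24 h, 37C/5% CO2.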

The nature of experiment [10]: Viability counterscreen for agonist of constitutive androstane receptor (CAR) against the NCATS DSHEA and TCM libraries (AID 1794838).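 Note: HepG2 cells with CYP2B6 reporter and hCAR plus 0.75 µM PK11195 antagonist; 0% is about no effect.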 The method in brief: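 Viability by CellTiter-Fluor fluorescence, 405/540 nm, after 1 h at 37C. HepG2-CYP2B6-hCAR cells were exposed 24 h to test substances in presence of 0.75 uM PK11195 (final).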
For orientation: The purpose of a counterscreen is to sort out artefacts and off-target activity.

Experiment [11] in a line: HepG2 viability counterscreen (readout 2: ATP content) against the NCATS DSHEA and TCM libraries (AID 1794840). Note: 0% is about no effect. The method in brief: (§1)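 1,000 HepG2 cells/well, 4 h attach; compounds ~24 h, 37C/5% CO2. Readout 1: GF-AFC 25 uM final, 30 min, fluorescence 380/510 nm. Readout 2: CellTiter-Glo, 30 min RT, luminescence.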
Experiment [12] is described as follows: HepG2 viability counterscreen (readout 1: protease activity) against the NCATS DSHEA and TCM libraries (AID 1794841).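 Note: cells exposed to compounds for about 24 h before the protease read; 0% is about no effect.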 The gist of the method: as §1
Experiment [13] addresses Catechol O-methyltransferase (Homo sapiens) (UniProt P21964). Put plainly: Confirmatory Screen for Target Class Profiling of Small Molecule Inhibitors of Methyltransferases (AID 1745852; calls by dose curve; note: potency is the fitted concentration of half-maximal effect; for activity change, negative = inhibition: % is set by controls: 0 for no effect and ±100 for the full control effect). The following applies: MTase-Glo luminescence, SAH detection, recombinant enzyme; measured here: COMT max response; stronger effect = lower value.
Experiment [14] concerns the target Guanidinoacetate N-methyltransferase (Homo sapiens) (UniProt Q14353). The experiment is described as above. The following applies: activity change, negative = inhibition: at 57.3 µM (top of the series) unless noted.
Experiment [15] addresses Nicotinamide N-methyltransferase (Homo sapiens) (UniProt P40261). The description is as above. The note with it: MTase-Glo luminescence, SAH detection, recombinant enzyme; measured here: NNMT max response; stronger effect = lower value.
Experiment [16] concerns the target Phenylethanolamine N-methyltransferase (Homo sapiens) (UniProt P11086). Described as above. The note with it: MTase-Glo luminescence, SAH detection, recombinant enzyme; measured here: PNMT max response; stronger effect = lower value.

Chain of Glutathione peroxidase 1 (Homo sapiens) (P07203 whole entry, looked up): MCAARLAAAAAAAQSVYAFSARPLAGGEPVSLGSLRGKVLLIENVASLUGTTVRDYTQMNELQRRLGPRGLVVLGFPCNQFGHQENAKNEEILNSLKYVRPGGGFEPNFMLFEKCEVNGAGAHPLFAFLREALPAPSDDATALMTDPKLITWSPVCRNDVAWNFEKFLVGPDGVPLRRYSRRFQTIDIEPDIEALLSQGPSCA
Chain of Nicotinamide N-methyltransferase (Homo sapiens) (P40261 whole entry, looked up): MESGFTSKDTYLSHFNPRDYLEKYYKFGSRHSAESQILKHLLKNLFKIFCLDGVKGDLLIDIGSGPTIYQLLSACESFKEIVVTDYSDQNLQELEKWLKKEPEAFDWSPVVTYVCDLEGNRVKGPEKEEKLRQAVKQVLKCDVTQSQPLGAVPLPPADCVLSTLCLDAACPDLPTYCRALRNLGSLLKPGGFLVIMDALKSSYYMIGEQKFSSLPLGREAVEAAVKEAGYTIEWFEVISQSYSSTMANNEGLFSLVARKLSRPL
Chain of Phenylethanolamine N-methyltransferase (Homo sapiens) (P11086 whole entry, looked up): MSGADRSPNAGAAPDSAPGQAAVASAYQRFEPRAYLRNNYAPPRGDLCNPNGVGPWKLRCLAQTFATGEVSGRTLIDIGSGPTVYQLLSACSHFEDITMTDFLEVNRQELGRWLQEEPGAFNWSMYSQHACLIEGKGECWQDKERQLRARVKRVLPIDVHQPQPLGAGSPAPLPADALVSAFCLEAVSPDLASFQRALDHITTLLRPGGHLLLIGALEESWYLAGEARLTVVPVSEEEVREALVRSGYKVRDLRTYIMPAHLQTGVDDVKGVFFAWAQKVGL
Chain of Catechol O-methyltransferase (Homo sapiens) (P21964 whole entry, looked up): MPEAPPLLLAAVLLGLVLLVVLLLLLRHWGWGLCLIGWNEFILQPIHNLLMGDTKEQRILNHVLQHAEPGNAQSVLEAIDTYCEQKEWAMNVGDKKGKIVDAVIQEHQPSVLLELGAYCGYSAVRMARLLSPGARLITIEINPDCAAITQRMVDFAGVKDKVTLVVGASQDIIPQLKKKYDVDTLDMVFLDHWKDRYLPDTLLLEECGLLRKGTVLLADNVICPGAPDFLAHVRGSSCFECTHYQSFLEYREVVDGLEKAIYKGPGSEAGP
Chain of Phospholipid hydroperoxide glutathione peroxidase GPX4 (Homo sapiens) (P36969 whole entry, looked up): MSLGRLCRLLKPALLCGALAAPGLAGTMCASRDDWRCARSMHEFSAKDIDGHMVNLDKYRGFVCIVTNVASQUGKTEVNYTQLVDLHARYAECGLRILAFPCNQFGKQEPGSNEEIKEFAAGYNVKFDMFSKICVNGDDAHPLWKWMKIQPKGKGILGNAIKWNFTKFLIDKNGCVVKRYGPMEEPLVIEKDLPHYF

On to `CCCc1ccc(OCC(=O)N(Cc2nc(-c3cccnc3)no2)C(C)C)cc1`, for which the outcome in experiment [1] was “inactive”. Further, the Potency entry in experiment [2], in experiment [3], in [4], in experiment [5], in [6] and in experiment [7] was “inactive” in each case. Besides, the Potency entry in experiment [8] is “inactive”.
`COC1CCN(C(=O)c2cc(Cc3n[nH]c(=O)c4ccccc34)ccc2F)CC1`: the outcome in experiment [1] is “inactive”. In addition, the Potency entry in [3], in experiment [4], in [5], in experiment [6], in experiment [7] and in experiment [8] was “inactive” throughout.
`Cn1cc(-c2ccc(S(=O)(=O)n3ccc(/C=C/C(=O)Nc4ccccc4N)c3)cc2)cn1`: the outcome in [1] is “inactive”. For the same compound, the Potency result in [3], in [4], in [5], in experiment [6], in [7] and in [8] was “inactive” throughout.
Take `CCC[C@H](N[C@H]1CCc2cc(F)cc(F)c2C1)C(=O)Nc1cn(C(C)(C)CNCC(C)(C)C)cn1`: in experiment [1], the outcome is “inactive”. Besides, the Potency entry in experiment [2], in [3], in [4], in experiment [5], in [6] and in [7] was “inactive” in each case. Further, the Potency entry in [8] is “inactive”.
In the case of `CC(=O)C1=C(O)C=C2Oc3c(C(C)=O)c(O)c(C)c(O)c3[C@]2(C)C1=O`, the outcome in [1], in experiment [9], in experiment [10], in experiment [11] and in [12] was “inactive” in each case. Besides, the Potency entry in experiment [3], in experiment [4], in experiment [5] and in experiment [7] was “inactive” in each case.
Regarding `CCCCCCCOc1cc2c(cc1/C(C)=C/c1ccc(C(=O)O)cc1)C(C)(C)CCS2(=O)=O`, the activity in [13] was -11.5%; in [15], -71.1%; in experiment [16] it was -11.4%. For the same compound, the Potency in experiment [14] is 27.1 µM (active). Besides, the Potency result in [4], in experiment [5], in experiment [6], in experiment [7] and in [8] was “inactive” throughout.
`NS(=O)(=O)c1ccc(NC(=O)Nc2ccc(F)cc2)cc1`: the outcome in experiment [1] was “inactive”. Further, in [2], the Potency was 12.9 µM (active). Besides, the Potency entry in [3], in [4], in experiment [5], in [6], in [7] and in experiment [8] was “inactive” throughout.
As for `O=C(Nc1cc(C(F)(F)F)ccc1N1CCCCC1)c1ccncc1`, in experiment [1], the outcome was “inactive”. Besides, the Potency entry in experiment [2], in experiment [3], in [4], in experiment [5], in [6] and in experiment [7] was “inactive” in each case. Moreover, the Potency result in experiment [8] was “inactive”.
For `O=C(NC[C@H]1CN(c2ccc(N3CCOCC3=O)cc2)C(=O)O1)c1ccc(Cl)s1`, the outcome in [1] is “inactive”. Besides, the Potency result in experiment [3], in [4], in [5], in experiment [6], in [7] and in experiment [8] was “inactive” throughout.
As for `CCCN1CCC=C(c2cc(-c3ccc(C)cc3)no2)C1`, the outcome in experiment [1] was “inactive”. For the same compound, the Potency in experiment [2] is 6.48 µM (active). The Potency result in experiment [3], in [4], in [6], in [7] and in [8] was “inactive” throughout.
As to `COc1cc2c(cc1OC)CN(C(=O)/C=C/c1c(-c3ccccc3)n(C)c3ncccc13)CC2`, the activity in [13] is -6.33%; in [15], -30.5%; in [16], -5.99%. Further, the activity change, negative = inhibition in experiment [14] was -4.03%. Further, the Potency result in experiment [4], in experiment [5], in [6] and in experiment [7] was “inactive” in each case.
Turning to `Fc1ccc(N2CCCCC2)c(NC(=S)c2ccncc2)c1`, the activity in [13] was -6%; in experiment [15], -9.58%; in experiment [16] it was -11.8%. In experiment [14], the activity change, negative = inhibition amounted to 2.26%. Moreover, the Potency entry in [4], in experiment [5], in [6], in experiment [7] and in [8] was “inactive” throughout.
Consider `COc1cccc(N2CCN(C3=Nc4c(F)cccc4[C@H](CC(=O)O)N3c3cc(C(F)(F)F)ccc3OC)CC2)c1`, for which the outcome in experiment [1] is “inactive”. Besides, the Potency entry in [3], in experiment [4], in experiment [5], in experiment [6], in experiment [7] and in experiment [8] was “inactive” in each case.
As to `CCCC(CCC)C(N)=O`, in [1], the outcome is “inactive”.
As for `N#C/C(=C1\Nc2ccccc2S1)c1ccnc(NCCc2cccnc2)n1`, the activity in experiment [13] was -23.6%; in experiment [15], -43.4%; in [16], -21.8%. In addition, the Potency in experiment [14] was 15.2 µM (active); in experiment [6], 1.34 µM (active). In addition, the Potency entry in experiment [4], in experiment [5] and in experiment [8] was “inactive” each time.
Take `Cc1cnc(-c2ccccc2C(C)C)nc1NCc1ccc(-n2ccnn2)cc1`: the outcome in experiment [1] is “inactive”. Also, the Potency entry in experiment [3], in experiment [4], in experiment [5], in [6] and in [8] was “inactive” each time.
